# Assay results published in the supplement of paper PMC10503962.
# Tested on: Trichuris muris adult worms
# Experiment: mean motility score (Paragon pixel variance) of adult worms (arbitrary units); higher = more motile worms, i.e. less anthelmintic effect; extreme values may be limits of the assay
# Details: 100 µM; 24 h
# Description: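 Primary ex vivo screen of 409 approved drugs against adult Trichuris muris worms: one worm per well in RPMI-1640 with penicillin/streptomycin, 100 µM drug in 1% DMSO, 37 °C, 5% CO2 for 24 h. Motility was recorded with INVAPP (200-frame movies) and scored with the Paragon pixel-variance algorithm. Values are means of triplicate wells run on three occasions; levamisole was the positive control and DMSO the negative control.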
row,Structure (SMILES),mean motility score
1,COC(=O)C1=C(C)NC(C)=C(C(=O)OCCN2CCN(C(c3ccccc3)c3ccccc3)CC2)C1c1cccc([N+](=O)[O-])c1.Cl (stereo not given) [manidipine hydrochloride],1540
2,CCCN(CCc1cccs1)[C@H]1CCc2c(O)cccc2C1 [rotigotine],3100
3,CN(C)CCC=C1c2ccccc2CCc2ccccc21.Cl [amitriptyline hydrochloride],0
4,CN1Cc2c(N)cccc2C(c2ccccc2)C1 (stereo not given) [nomifensine],2230
5,CC1(C)S[C@@H]2[C@H](NC(=O)COc3ccccc3)C(=O)N2[C@H]1C(=O)O [penicillin V],1470
6,CC[N+](C)(C)c1cccc(O)c1.[Cl-] [edrophonium chloride],2890
7,Cl.O=C1CC2(CCCC2)CC(=O)N1CCCCN1CCN(c2ncccn2)CC1 [buspirone hydrochloride],4250
8,Cc1cn(-c2cc(NC(=O)c3ccc(C)c(Nc4nccc(-c5cccnc5)n4)c3)cc(C(F)(F)F)c2)cn1 [nilotinib],2370
9,COc1cc(N)c(Cl)cc1C(=O)NC1CCN(CCCOc2ccc(F)cc2)CC1OC.O (stereo not given) [cisapride monohydrate],2840
10,Cc1ccc(-c2ncc(Cl)cc2-c2ccc(S(C)(=O)=O)cc2)cn1 [etoricoxib],3660
11,CCCCCCCCCC(=O)OC1(c2ccc(Cl)cc2)CCN(CCCC(=O)c2ccc(F)cc2)CC1 [haloperidol decanoate],4450
12,CCC1(c2ccccc2)C(=O)NCNC1=O [primidone],3160
13,Clc1ccc2c(c1)CCc1cccnc1C2=C1CCNCC1 [desloratadine],930
14,N[C@@H](Cc1cc(I)c(Oc2ccc(O)c(I)c2)c(I)c1)C(=O)O [liothyronine],1020
15,C[C@H](Cc1cc2c(c(C(N)=O)c1)N(CCCO)CC2)NCCOc1ccccc1OCC(F)(F)F [silodosin],3810
16,CCOc1ccccc1OCCN[C@H](C)Cc1ccc(OC)c(S(N)(=O)=O)c1.Cl [tamsulosin hydrochloride],2890
17,CN1CCc2cccc3c2[C@H]1Cc1ccc(O)c(O)c1-3 [apomorphine],2320
18,O=c1ccc2ccccc2o1 [coumarin],3690
19,CS(=O)(=O)CCNCc1ccc(-c2ccc3ncnc(Nc4ccc(OCc5cccc(F)c5)c(Cl)c4)c3c2)o1 [lapatinib],999
20,C=C[C@H]1CN2CC[C@H]1C[C@@H]2[C@@H](O)c1ccnc2ccc(OC)cc12 [quinidine],1610

row,Structure (SMILES),mean motility score
1,CCC(C)n1ncn(-c2ccc(N3CCN(c4ccc(OC[C@H]5CO[C@](Cn6cncn6)(c6ccc(Cl)cc6Cl)O5)cc4)CC3)cc2)c1=O (stereo not given in full) [itraconazole],1700
2,CC(C)NCC(O)COc1cccc2ccccc12.Cl (stereo not given) [propranolol hydrochloride],4260
3,CCCNCC(O)COc1ccccc1C(=O)CCc1ccccc1 (stereo not given) [propafenone],1050
4,N=C(N)NCCN1CCCCCCC1.N=C(N)NCCN1CCCCCCC1.O=S(=O)(O)O [guanethidine sulfate],2380
5,CC(C)(C)c1nc(-c2cccc(NS(=O)(=O)c3c(F)cccc3F)c2F)c(-c2ccnc(N)n2)s1 [dabrafenib],6
6,COc1ccc(Cl)cc1C(=O)NCCc1ccc(S(=O)(=O)NC(=O)NC2CCCCC2)cc1 [glyburide],2300
7,COc1cc(C(C)=O)ccc1OCCCN1CCC(c2noc3cc(F)ccc23)CC1 [iloperidone],1950
8,NC(N)=O [urea],4760
9,c1cnc(N2CCN(Cc3ccc4c(c3)OCO4)CC2)nc1 [piribedil],1950
10,CCCCNc1ccc(C(=O)OCCN(C)C)cc1 [tetracaine],4810
11,Nc1nnc(-c2cccc(Cl)c2Cl)c(N)n1 [lamotrigine],2280
12,NS(=O)(=O)Cc1noc2ccccc12 [zonisamide],2960
13,CCN1CCN(c2cc(-c3ccc(F)cc3)c3c(n2)CCCCCC3)CC1 [blonanserin],3080
14,Cc1oncc1C(=O)Nc1ccc(C(F)(F)F)cc1 [leflunomide],2250
15,CN/C(=N/CCSCc1nc[nH]c1C)NC#N [cimetidine],2750
16,Nc1ccc(S(=O)(=O)Nc2ccnn2-c2ccccc2)cc1 [sulfaphenazole],3280
17,CN1C(C(=O)Nc2ccccn2)=C(O)c2ccccc2S1(=O)=O [piroxicam],2510
18,N[C@@H](Cc1c[nH]c2ccc(O)cc12)C(=O)O [oxitriptan],3310
19,O=C(O)COC(=O)Cc1ccccc1Nc1c(Cl)cccc1Cl [aceclofenac],972
20,CC(C)NCC(O)c1ccc(NS(C)(=O)=O)cc1.Cl (stereo not given) [sotalol hydrochloride],2900
